Source: PubChem BioAssay (National Center for Advancing Translational Sciences (NCATS))
Rows were chosen to be rich in hits. Some 1.4% of all compounds tested hit in one or more screens of this group.
AmpC no deterg: blocks E. coli AmpC beta-lactamase in detergent-free assay | P00811 | AmpC nitrocefin hydrolysis, absorbance 480 nm, 0.0001% Triton | Potency, µM (doses to about 57.1 µM), hits mostly inhibitors | hit rate 0.52% among 330,000 | AID 485341; further: nearly all actives have a fitted effect of over 20% in size
Target sequence (P00811 whole entry, looked up): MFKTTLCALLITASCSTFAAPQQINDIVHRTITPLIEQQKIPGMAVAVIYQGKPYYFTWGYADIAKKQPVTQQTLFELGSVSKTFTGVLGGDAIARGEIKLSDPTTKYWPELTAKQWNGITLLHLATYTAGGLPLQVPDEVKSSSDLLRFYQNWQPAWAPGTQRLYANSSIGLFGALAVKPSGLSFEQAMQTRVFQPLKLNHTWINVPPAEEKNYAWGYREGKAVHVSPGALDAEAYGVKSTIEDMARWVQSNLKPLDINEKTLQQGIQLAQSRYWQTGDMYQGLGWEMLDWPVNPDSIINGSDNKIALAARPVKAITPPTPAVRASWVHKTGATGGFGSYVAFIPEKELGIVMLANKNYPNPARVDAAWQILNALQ
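AmpC (5.3 nM in the dispensed reagent) in 20 mM phosphate pH 7.0 with 0.01% (detergent screen) or 0.0001% Triton X-100 was preincubated with compounds for 15 min at room temperature. Nitrocefin was then added from an 800 uM solution, and hydrolysis was followed at 480 nm.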
AMA1 RON2 block: AMA1-RON2 (P. falciparum) interaction inhibition; AlphaScreen AMA1-biotinylated RON2 peptide binding; Potency, µM (top dose mostly 58.2 µM), actives largely listed as inhibitors; hit rate 0.2% among 360,000; AID 720542; further: nearly all actives have a fitted effect of over 45% in size
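AMA1 (3D7) with his tag at 25 nM final met compounds first, then biotinylated RON2 peptide at 25 nM; detection used donor plus acceptor beads, 10 µg/mL apiece, read by AlphaScreen after 30 min at room temperature.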
SARS PLpro yeast: inhibitors of SARS-CoV papain-like protease in yeast; S. cerevisiae expressing SARS-CoV PLpro, growth rescue; Potency, µM (doses to about 32.9 µM), hits mostly activators; AID 485353; hit rate 0.19% among 330,000; calls by dose curve; further: nearly all actives have a fitted effect of over 55% in size
VACV Venus inh: vaccinia inhibition (Venus reporter); Potency, µM (series often up to 36.5 µM), most hits filed as inhibitors; Vaccinia virus Venus reporter expression, fluorescence; hit rate 0.46% among 330,000; calls by dose curve; tested in A549 cells; further: nearly all actives have a fitted effect of over 30% in size
Vaccinia mCherry: vaccinia inhibition (mCherry reporter). Vaccinia virus mCherry reporter infection, fluorescence. Potency, µM (highest dose often 36.5 µM), usual class: inhibitors. hit rate 0.63% among 310,000; calls by dose curve; tested in A549 cells; further: nearly all actives have a fitted effect of over 35% in size
AmpC inh detg: blocks E. coli AmpC beta-lactamase in detergent assay; AmpC hydrolysis of nitrocefin, absorbance 480 nm, 0.01% Triton; Potency, µM (titrated, usually from 114 µM), actives largely listed as inhibitors; hit rate 0.041% among 370,000; AID 485294; further: nearly all actives have a fitted effect of over 25% in size
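AmpC (5.3 nM in the dispensed reagent) in 20 mM phosphate pH 7.0 with 0.01% (detergent screen) or 0.0001% Triton X-100 was preincubated with compounds for 15 min at room temperature. Nitrocefin was then added from an 800 uM solution, and hydrolysis was followed at 480 nm.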
Hits are given with their value; - = inactive; ? = inconclusive; . = no result shown; [ ] = dose if it differs, or a comment. Unless noted, the call rests on the fitted dose curve; in most records, active means well fitted curve in the direction sought with a large enough effect; inconclusive means small, poorly fitted or top-dose-only effect, or another doubt; inactive means no such curve, though single readings can be large; an effect the other way counts as inactive or inconclusive.

SMILES | AmpC no deterg | AMA1 RON2 block | SARS PLpro yeast | VACV Venus inh | Vaccinia mCherry | AmpC inh detg
CC(C#N)Sc1ccc(S(=O)(=O)N2CCCCC2)cn1 (stereo not drawn) | - | - | - | . | . | -
C/C(=N\Nc1cc(C)nc(-c2ccccc2O)n1)c1ccccc1 | - | - | - | - | ? | -
NS(=O)(=O)c1ccc(CCNC(=O)c2ccc(Cl)s2)cc1 | - | - | - | . | . | -
Cc1cccc(N2CCN(C(=O)C3CCC(=O)N(C4CC4)C3)CC2)c1C (stereo not drawn) | - | - | 5µM | -[7.34 µM] | -[7.34 µM] | -
CCC12CN3CC(CC)(CN(C1)C3c1cc(Br)ccc1OC)C2=O (stereo not drawn) | . | . | . | - | - | -
C=CC[C@H](CC(=O)N(CCO)Cc1ccccc1)C(=O)N[C@H](COC(=O)[C@H](CC=C)CC(=O)OC(C)(C)C)Cc1c[nH]c2ccccc12 | - | - | - | - | - | .
COc1ccccc1OCc1ccc(C(=O)NCc2ccco2)o1 | 0.28µM | - | - | - | - | -
O=S(=O)(c1ccccc1F)N1CCN(c2nc(-c3cccs3)nc3ccccc23)CC1 | . | . | . | - | - | .
CC(C)c1ccc(S(=O)(=O)/N=C2/C=C(Sc3ncn[nH]3)C(=O)c3ccccc32)cc1 | - | -[11.6 µM] | - | ? | 11µM | -
CCc1cccc2c(C(=O)CCl)c[nH]c12 | - | - | 12.6µM | - | - | -
CCCCCCCCO | - | - | - | - | - | -
OC1(c2cccnc2)CCN(Cc2ccc3c(c2)CN(Cc2cccc(F)c2F)CCO3)CC1 | . | . | . | - | - | .
COc1ccc(C(=O)Nc2cc3c(cc2OC)CCCC3)cc1Br | - | - | - | - | - | -
O=C(NCC1CCCO1)C1CCN(S(=O)(=O)c2cccc3cccnc23)CC1 (stereo not drawn) | 3.2µM | - | - | - | - | -
C[C@@H]1CN([C@@H](C)CO)C(=O)Cc2cc(NC(=O)Nc3ccc(F)cc3)ccc2O[C@@H]1CN(C)Cc1ccc(Cl)c(Cl)c1 | - | - | - | 11µM | ? | .
OC1(c2ccc3c(c2)CN(Cc2ccccn2)CCO3)CCN(c2ccccc2F)CC1 | . | . | . | - | - | .
CS(=O)(=O)N(CC(N)=O)c1ccc(F)c(Cl)c1 | 0.32µM | - | - | - | - | -
COc1ccc(Nc2nc(-c3ccc(C)cc3)nc3ccccc23)c(OC)c1 | . | . | . | - | - | -
O=C1Nc2ccc(F)cc2C12Nc1ccccc1-c1nnc(SCc3ccccc3)nc1O2 (stereo not drawn) | 18µM | - | - | - | - | -
O=C(C1CCC(=O)N(C2CCCC2)C1)N1CCN(c2ccccc2Cl)CC1 (stereo not drawn) | - | - | - | . | . | -
CC(=O)N1/C(=C/c2ccc(N(C)C)cc2)C(=O)c2ccccc21 | - | 28µM | - | - | - | -
CC1(C)OC(=O)C2(Cc3cc([N+](=O)[O-])ccc3N3CCCCCC32)C(=O)O1 (stereo not drawn) | . | . | . | - | - | .
CC(C)(C)c1ccc(OCCC(=O)Nc2ccc(N3CCOCC3)cc2N2CCOCC2)cc1 | - | ? | - | - | 13µM | -
Cc1cc(C)c(C#N)c(Sc2nnnn2-c2ccccc2)n1 | 0.56µM | - | - | - | - | ?
COc1ccc(CNCCC(c2ccc(OC(C)C)cc2)c2ccccc2OC)cc1 (stereo not drawn) | - | - | - | . | . | -
SMILES | AmpC no deterg | AMA1 RON2 block | SARS PLpro yeast | VACV Venus inh | Vaccinia mCherry | AmpC inh detg
Cn1c(SCC(=O)Nc2ccc(F)cc2)nnc1-c1cccnc1 | 32µM | - | - | - | - | ?
C[C@H](CO)N1C[C@H](C)[C@@H](CN(C)Cc2ccc(Cl)c(Cl)c2)Oc2c(NC(=O)Cc3ccccc3)cccc2C1=O | - | - | - | ? | 5.6µM | .
COc1ccc(/C=C2/CSC/C(=C/c3ccc(OC)c(OC)c3)C2=O)cc1OC | . | ? | . | ? | 2.5µM | .
Cc1ccc(S(=O)(=O)CCC(=O)Nc2nnc(-c3cccs3)o2)cc1 | - | - | - | ? | 10µM | ?
O=C(Nc1ccc(N2CCN(c3ncccc3C(F)(F)F)CC2)nc1)c1cccs1 | - | - | - | 20µM | 14.1µM | -
COc1ccccc1N1CC(O)=C(c2nc3ccccc3c(=O)[nH]2)C1=N | - | - | - | ? | 5.62µM | ?
COc1cc(OC)c2c(-c3ccccc3)cc(=O)oc2c1C(CCN1CCCC(C)C1)c1ccc(N(C)C)cc1 (stereo not drawn) | - | 16µM | - | ? | - | -
Cc1ccc2oc(-c3ccc(NC(=O)COc4ccccc4)cc3O)nc2c1 | . | . | . | - | - | .
COc1cc(/C=N/NC(=O)c2ccc(-c3ccccc3)cc2)cc(OC)c1OC | - | - | - | ? | 5.6µM | ?
N#Cc1ccc(NC(=O)Nc2ccc(Cl)cc2)cc1 | ? | - | - | 11µM | ? | -
Cc1cccc(-c2nc3c4ccccc4nc(N4CCN(c5cccc(Cl)c5)CC4)n3n2)c1 | . | . | . | - | - | -
Nc1cc(-c2ccc(Br)cc2)nn1S(=O)(=O)c1ccccc1 | ? | - | - | - | - | -
COc1cccc(CNc2cccc3cccnc23)c1O | - | - | - | . | . | -
O=c1cc(N2CCN(c3ccc(F)cc3)CC2)[nH]c(=O)n1Cc1ccc(F)cc1 | 25µM | - | - | - | - | -
CN(C)c1ccc(CNCCC(Cc2ccccc2)c2ccco2)cc1 (stereo not drawn) | - | 16µM | - | - | ? | -
COCC1CCCN(c2nc(CN3CCN(C(=O)c4ccco4)CC3)nc3ccccc23)C1 (stereo not drawn) | . | . | . | - | - | .
Cc1cccc(/C=N/NC(=O)c2ccc(NC(=O)c3ccc(Cl)cc3)cc2)n1 | - | - | - | ? | ? | -
Cc1cc(-c2cc(F)cc3c2OC(CNC(=O)CCn2cncn2)C3)ccc1F (stereo not drawn) | . | . | . | - | - | .
COc1cccc(NC(=O)CSC2=Nc3ccccc3N=C(c3ccc(F)cc3)C2)c1 | . | . | . | - | - | -
COc1cccc(C2(CC(=O)N3CCC(c4nc5ccccc5o4)CC3)CC(=O)N(C)C2=O)c1 (stereo not drawn) | . | . | . | - | - | .
Cc1cc(=O)oc2cc(OCc3ccc(C(=O)OCC(=O)Nc4ccccc4OC(F)F)cc3)ccc12 | 22µM | ? | - | - | - | -
O=C1NC(=O)C(=Cc2cc3c(cc2[N+](=O)[O-])OCO3)C(=O)N1 | ? | - | - | - | - | 50.1µM
Cc1cc(C)c(C(=O)NCc2nc(-c3cccc(NC(=O)C4CCCN(C)C4)c3)oc2C)[nH]1 (stereo not drawn) | . | . | . | - | - | .
C/C(CC1CC2=C(CC1(C)C)C(C)(C)CCC2)=N\NC(N)=S (stereo not drawn) | - | - | 11µM | ? | - | -
